Among the data in PubChem BioAssay (NCATS) are Potency and activity (max response) values, retold here.

Several values for one entry are separate records, joined by “and”; a condition that tells them apart may be missing. Equal entries are not always repeated. Results filed as inconclusive are left out. A number with no mark means an inactive call. Activity calls are given as the source filed them. Calls come from the whole dose curve; as a rule, active = well fitted curve in the direction sought with a large enough effect; inconclusive = small, poorly fitted or top-dose-only effect, or another doubt; inactive = no such curve, though single readings can be large; an effect the other way counts as inactive or inconclusive.

A short description of assay [1]: Viability qHTS for spleen associated tyrosine kinase inhibitor (SYKi) drug resistant MV4-11 cells (AID 1963824). Note: nearly all actives have a fitted effect of over 35% in size. Put shortly:
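SYK-inhibitor-resistant MV4-11 AML cells were seeded at 500 per well onto compound and cultured 72 hours (37 °C, 5% CO2). CellTiter-Glo was then added, and after 10 min at room temperature, luminescence gave viability.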

A short description of assay [2]: Quantitative highthroughput screen to assess conditional lethalithy of P12 Ichikawa cells grown in Human Plasma-Like Medium with dialyzed fetal bovine serum (HPLM+ds) (AID 1963879). For Viability: series mostly up to about 46 µM. Note: nearly all actives have a fitted effect of over 35% in size. The settings on record: Potency: viability. The procedure, abridged:
(§1)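 Each medium arm—HPLM with 10% dialyzed FBS, or RPMI1640 with 5 mM glucose and 10% untreated or dialyzed FBS—was screened against an 11-point, 3-fold compound titration for 48 h at 37 °C, with CellTiter-Glo luminescence as endpoint.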

The nature of assay [3]: Quantitative highthroughput screen to assess conditional lethalithy of P12 Ichikawa cells grown in RPMI1640 with dialyzed fetal bovine serum (RPMI+ds) (AID 1963880). Note: nearly all actives have a fitted effect of over 35% in size. The settings on record: Potency: P12-Ichikawa viability. The procedure, abridged: as §1
Assay [4] can be described thus: Quantitative highthroughput screen to assess conditional lethalithy of P12 Ichikawa cells grown in RPMI1640 with untreated serum (RPMI+s) (AID 1963881).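 For Viability: series mostly up to about 46 µM; 100% = DMSO wells and 0% = empty wells without cells.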 Note: nearly all actives have a fitted effect of over 35% in size. The settings on record: Potency: viability. The procedure, abridged: as §1
Assay [5] can be described thus: Quantitative highthroughput screen to assess conditional lethalithy of SEM cells grown in Human Plasma-Like Medium with dialyzed fetal bovine serum (HPLM+ds) (AID 1963882). For Viability: series mostly up to about 46 µM. Note: nearly all actives have a fitted effect of over 35% in size. Put shortly:
as §1

Assay [6] is described as follows: Quantitative highthroughput screen to assess conditional lethalithy of SEM cells grown in RPMI1640 with unreated serum (RPMI+s) (AID 1963883).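 For Viability: 100% = DMSO wells and 0% = empty wells without cells.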 Note: nearly all actives have a fitted effect of over 35% in size. Put shortly: as §1
The nature of assay [7]: Quantitative highthroughput screen to assess conditional lethalithy of SEM cells grown in RPMI1640 with dialyzed fetal bovine serum (RPMI+ds) (AID 1963884).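 For Viability: series mostly up to about 46 µM; 100% = DMSO control wells and 0% = empty wells without cells.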 Note: nearly all actives have a fitted effect of over 35% in size. Put shortly: as §1
Assay [8] is described as follows: Cellular viability qHTS for adrenocortical cancer (ACC) cell line SW-13 (AID 1963989).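 For activity (max response): cells grown in serum-free medium with ITS supplement; % is set by controls: 0 for no effect and ±100 for the full control effect.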 Note: nearly all actives have a fitted effect of over 65% in size. The settings on record: SW-13 ACC cells viability, CellTiter-Glo, 48 h; activity (max response): hits give low values. The procedure, abridged:
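Compound titrations (up to 46 uM final, in DMSO) were applied to SW-13 cells for 48 h at 37C/5% CO2. Reading used CellTiter-Glo after 20 min at room temperature; fitted curves yielded IC50 and efficacy.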

A short description of assay [9]: Cellular viability qHTS for adrenocortical cancer (ACC) cell line NCI-H295R (AID 1963990). Note: nearly all actives have a fitted effect of over 60% in size. Put shortly:
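Readout: CellTiter-Glo luminescence, 20 min RT. Exposure: 48 h, 37C/5% CO2. Cells: NCI-H295R, ITS-DMEM serum-free. Range: up to 46 uM. Analysis: 4PL fit, IC50 plus efficacy.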

Assay [10] can be described thus: Quantitative highthroughput screen to assess conditional lethalithy of NOMO1 cells grown in Human Plasma-Like Medium with dialyzed fetal bovine serum (HPLM+ds) (AID 1963878).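 For Viability: 100% = DMSO wells and 0% = empty wells on each plate.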 Note: nearly all actives have a fitted effect of over 35% in size. Put shortly:
as §1
Potency is the fitted concentration of half-maximal effect.

On to `O=C(NC1CC1)c1cccc(-c2ccc3c(NC(=O)C4CC4)n[nH]c3c2)c1`, for which the Potency in [1] is 4.68 µM (active); in assay [2], 10.5 µM (active); in assay [3], 11.8 µM (active); in assay [4], 11.8 µM (active); in assay [5], 16.6 µM (active); in assay [6], 14.8 µM (active). Further, the Potency in assay [7] was 16.6 µM (active); in [8], 3.55 µM (active); in assay [9], 15.8 µM (active).

`O=C(O)CCCCC(CCSCc1ccccc1)SCc1ccccc1` (centres undefined): the Potency in assay [1] was 13.2 µM (active); in assay [2], 14.8 µM (active). The Potency entry in assay [5], in [6] and in assay [7] was “inactive” in each case. Further, the activity (max response) in [8] is -7.05%.

In the case of `CN(C)[C@@H](CCOc1cccc2ccccc12)c1ccccc1`, in [1], the Potency is 23.7 µM (active). Moreover, the Potency result in [10], in assay [2], in assay [4] and in assay [7] was “inactive” throughout.

For `CCN1CCN(Cc2ccc(-c3cc4c(N[C@H](C)c5ccccc5)ncnc4[nH]3)cc2)CC1`, the Potency is 1.86 µM (active) in assay [1]; 20.9 µM (active) in assay [10]; 16.6 µM (active) in assay [5]; 14.8 µM (active) in assay [6]; 18.7 µM (active) in assay [7]; 4.47 µM (active) in [8]. Also, the Potency in [9] was 31.6 µM (active).

Take `CCc1cccc2c3c([nH]c12)[C@@](CC)(CC(=O)O)OCC3`: the Potency in assay [1] was 14.8 µM (active). In assay [8], the activity (max response) was -21.1%.

With `COc1ccc2c(c1)CC[C@@H](CN(C)CC(=O)O)[C@H]2c1ccccc1`, the Potency entry in [1] and in assay [9] was “inactive” in each case. In addition, the results for the Potency in assay [4], in [5] and in assay [6] were 2.64 µM (active), 2.35 µM (active) and 2.64 µM (active), respectively. In addition, the activity (max response) in assay [8] is 12.6%.

In the case of `CC1(N)CCN(c2cccnc2NC(=O)c2nc(-c3ncccc3C(F)(F)F)cnc2N)CC1`, the values for the Potency in assay [1] and in assay [8] were 11.8 µM (active) and 17.8 µM (active), respectively.

On to `O=C(O)C[C@H]1CCc2c1[nH]c1ccc(OCc3ccc(C4CCCC4)c(C(F)(F)F)c3)cc21`, for which the Potency in assay [1] was 7.42 µM (active). Besides, in [8], the activity (max response) is 5.55%.

Regarding `Cc1ccccc1-n1nc(-c2c(-c3ccc(F)cc3)nn3c2NC[C@@H](CO)C3)ccc1=O`, the Potency in assay [1] was 2.91 µM (active). Also, in assay [8], the activity (max response) is 12.4%.

Turning to `CN1CCN(CCCNc2ncc(Cl)c(-c3cc4c(C(=O)NC5CC5)cccc4s3)n2)CC1`, the Potency in assay [1] is 18.6 µM (active). In addition, the activity (max response) in assay [8] was 0.565%.

As to `O=c1ncn2nc(Sc3ccc(F)cc3F)ccc2c1-c1c(Cl)cccc1Cl`, the Potency is 8.2 µM (active) in assay [1] and 16.6 µM (active) in assay [6]. The activity (max response) in assay [8] is -0.752%.

In the case of `Nc1ccc(O)cc1`, the Potency entry in assay [1] was “inactive”. Also, in [8], the activity (max response) was 0.149%.

Take `O=C(CCCN1CCN(c2ccc(F)cc2)CC1)NC1c2ccccc2CSc2ccccc21` (centres undefined): the Potency in [1] is 14.6 µM (active). For the same molecule, in assay [5], the Potency result is “inactive”. Moreover, the activity (max response) in assay [8] is -20.8%.

Consider `CCN(CC)CCOC(=O)C1(C2CCCCC2)CCCCC1`, for which the Potency result in assay [1] is “inactive”. Moreover, in assay [8], the activity (max response) was -12.2%.

Consider `CCC(=O)NC[C@H](Cc1ccc(OCCc2nc(-c3ccccc3)oc2C)cc1)N/C(C)=C\C(=O)c1ccc(C(F)(F)F)cc1`, for which the Potency in assay [1] is 11.8 µM (active). Besides, the activity (max response) in [8] is -7.93%.

On to `CCOc1ccn(-c2ccc(F)cc2)c(=O)c1C(=O)Nc1ccc(Oc2ccnc(N)c2Cl)c(F)c1`, for which the Potency in assay [1] was 580 nM (active) and 1.05 µM (active); in assay [5] it was 1.48 µM (active); in assay [6], 3.32 µM (active); in assay [7], 2.09 µM (active); in [9], 14.1 µM (active).

For `CC(C)C(=O)Nc1cccc(C2CN3CCSC3=N2)c1` (centres undefined), the Potency entry in assay [1] was “inactive”. Besides, in [8], the activity (max response) was -3.96%.

As for `N#Cc1c(N)nc(N)nc1N[C@H](c1nc2c(F)ccc(Cl)c2c(=O)n1-c1cccnc1)C1CC1`, the Potency in [1] is 10.5 µM (active). Also, the activity (max response) in assay [8] was -22.7%.

As for `CCN(CC)CCSC(=O)C(c1ccccc1)c1ccccc1`, the Potency result in [1] was “inactive”. Besides, the activity (max response) in [8] was -19.1%.

Regarding `CN1CC[C@@H](NC(=O)Nc2ccc(C#N)cc2)C[C@@H]1c1nc2ccccc2[nH]1`, the Potency in [1] was 18.6 µM (active). Also, the activity (max response) in [8] is -1.78%.

As for `O=C1C(O)=C(O)C(=O)C(O)=C1O`, the Potency entry in assay [1] is “inactive”. The activity (max response) in [8] is 13.8%.

As for `CC(C)C(=O)OCc1cccc(OC(=O)[C@@H]2N3C(=O)[C@@H](NC(=O)Cc4ccccc4)[C@H]3SC2(C)C)c1`, the Potency in assay [1] was 7.5 µM (active). Moreover, the activity (max response) in assay [8] was 14.5%.

As for `Nc1ccc(S(=O)(=O)NCc2ccccc2)cc1`, the Potency result in assay [1] was “inactive”. In addition, the activity (max response) in assay [8] is -7%.

Regarding `NCCCC[C@H](NC(=O)[C@@H](NC(=O)[C@H](Cc1c[nH]c2ccccc12)NC(=O)[C@H](CCCCN)NC(=O)[C@H](CCCCN)NC(=O)[C@H](Cc1c[nH]c2ccccc12)NC(=O)[C@H](Cc1c[nH]c2ccccc12)NC(=O)[C@H](CCCCN)NC(=O)[C@@H](N)CCCCN)C(c1ccccc1)c1ccccc1)C(N)=O`, the Potency in assay [1] is 10.5 µM (active); in [8], 31.6 µM (active).

As to `O=C(O)c1cn(C2CC2)c2cc(N3CCNCC3)c(F)cc2c1=O`, the Potency result in [1] and in assay [9] was “inactive” throughout. The Potency in assay [5] was 16.6 µM (active); in assay [7], 3.72 µM (active). Moreover, the activity (max response) in assay [8] was -3.87% and 6.05%.

As to `COc1cc2c(cc1OC)[C@@H]1CC(=O)[C@@H](CC(C)C)CN1CC2`, in assay [1], the Potency result was “inactive”. For the same molecule, the activity (max response) in assay [8] is -4.64%.

`CC[C@H](C)C(=O)O[C@H]1CCC=C2C=C[C@H](C)[C@H](CC[C@@H]3C[C@@H](O)CC(=O)O3)[C@H]21`: the Potency in assay [1] is 4.68 µM (active). For the same molecule, in assay [8], the activity (max response) was -23.7%.

As for `C[C@H]1C[C@@H](n2c(Nc3ccc(OC(F)(F)F)cc3)nc3cc(CCC(=O)O)ccc32)CC(C)(C)C1`, the Potency in [1] is 10.5 µM (active). The activity (max response) in [8] was -13.1%.

`CC(=O)NS(=O)(=O)c1ccc(N)cc1`: the Potency result in assay [1] was “inactive”. Also, the activity (max response) in assay [8] is 4.13%.

For the molecule `CNS(=O)(=O)c1ccc2c(c1)/C(=C/c1[nH]c3c(c1CCCN1CCN(C)CC1)CCCC3)C(=O)N2`, the Potency is 0.332 µM (active) in assay [1] and 28.2 µM (active) in assay [8].

Turning to `NC(=O)c1cc(F)cc2c1C(=O)N(C1CCN(C3CCC(F)(F)CC3)CC1)C2`, in assay [1], the Potency result is “inactive”. In addition, the activity (max response) in assay [8] is -0.81%.

As for `Clc1ccc(C(Cn2ccnc2)OCc2ccc(Sc3ccccc3)cc2)c(Cl)c1` (centres undefined), the Potency in assay [1] is 6.61 µM (active); in assay [8], 31.6 µM (active). Besides, the Potency entry in assay [5] and in assay [7] was “inactive” in each case.

For `CC(C)(C)C[C@H]1N[C@@H](C(=O)NC2CCC(O)CC2)[C@H](c2cccc(Cl)c2F)[C@@]12C(=O)Nc1cc(Cl)ccc12` (some centres undefined), the Potency in assay [1] was 6.61 µM (active); in assay [8], 25.1 µM (active).
